Results on 29 compounds are retold here after PubChem BioAssay AID504832 (National Center for Advancing Translational Sciences (NCATS), 2011).

Screen size: about 310,000 compounds; about 18,000 (5.8%) were called active. About 22% were inconclusive and are not listed. Calls follow the shape of the dose curve; as a rule, active = well fitted inhibition curve with a large enough effect; inconclusive = small, poorly fitted or top-dose-only effect, or another doubt; inactive = no such curve, though single readings can be large or run the other way. The entries come from a sample that favours actives as a whole.
% is scaled to controls: 0 for no effect and ±100 for the full control effect; potency is read from the fitted curve at half-maximal effect.

The assay can be described thus: Primary qHTS for delayed death inhibitors of the malarial parasite plastid, 48 hour incubation. Particulars: P. falciparum luciferase growth in erythrocytes; series mostly up to 28.7 µM; activity change, negative = inhibition: at the top concentration. The procedure, abridged: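 Growth was read as firefly luciferase luminescence after a 48 h, 37 C, 5% CO2 exposure of compounds to reporter-bearing P. falciparum cultures (0.1% parasitemia, 2% hematocrit final) in Albumax-supplemented RPMI 1640.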
A general note: Quantitative high-throughput screening tests each substance at several concentrations.
Regarding `CCCc1ccc(OCC(O)CN2CCN(CCO)CC2)cc1` (centres undefined), the “activity change, negative = inhibition” value is 5.68% (inactive).

In the case of `O=C1C(=O)N(CCN2CCOCC2)C(c2cccc(Cl)c2)/C1=C(/O)c1ccc2c(c1)OCO2` (centres undefined), the “activity change, negative = inhibition” value was 79.2% (inactive).

For `CN1CCN(c2nc(Nc3ccc(O)cc3)nc3ccccc23)CC1`, the Potency is 2.94 µM (active).

As for `CN1C(=O)c2ccc(C(=O)Nc3ccc(Br)cn3)cc2C1=O`, the “activity change, negative = inhibition” value was 0.546% (inactive).

On to `Cc1cccc(C)c1NC(=O)C1(N(C(=O)c2ccccn2)c2ccc(O)cc2)CCCCC1`, for which the “activity change, negative = inhibition” value is -0.862% (inactive).

Regarding `O=C(Nc1ccnc(-c2ccncc2)n1)c1cccs1`, the Potency was 11.7 µM (active).

With `CC(CCc1ccc(O)cc1)NCc1ccc(Cl)cc1Cl` (centres undefined), the “activity change, negative = inhibition” value is 2.85% (inactive).

For `O=C(NCCN1CCCC(O)C1)c1cc(COc2c(F)cccc2F)on1` (centres undefined), the “activity change, negative = inhibition” value is 15% (inactive).

Regarding `Clc1ncn(CCOc2ccccc2)c1Cl`, the “activity change, negative = inhibition” value was 8.95% (inactive).

As for `c1ccc2c(c1)CSc1sccc1C2=C1CCNCC1`, the Potency was 11.7 µM (active).

`COc1cc(OC)c(NC(=O)c2ccc(Br)o2)cc1Cl`: the Potency is 8.28 µM (active).

On to `Cc1ccc(C)c(OCc2cc(C(=O)N3CCN(c4cnccn4)CC3)no2)c1`, for which the “activity change, negative = inhibition” value is -12.7% (inactive).

As to `CN(Cc1ccccc1)C(=O)C(=O)c1cn(CC(=O)N2CCCC2)c2ccccc12`, the “activity change, negative = inhibition” value is -2.31% (inactive).

With `CC(=O)N1CCc2c(sc(NC(=O)CCS(=O)(=O)c3ccc(C)cc3)c2C(N)=O)C1`, the “activity change, negative = inhibition” value is -24.3% (inactive).

For the compound `COc1ccc(CCNC2=C(Cl)C(=O)N(Cc3ccccc3)C2=O)cc1OC`, the Potency is 11.7 µM (active).

Take `COc1ccccc1Nc1nc(N)nc(CSC(=S)N2CCOCC2)n1`: the “activity change, negative = inhibition” value is 21.3% (inactive).

Take `CSc1ccc(Cl)c(C(=O)OCC(=O)N2CCNC2=O)c1`: the “activity change, negative = inhibition” value was -4.4% (inactive).

Consider `COc1ccccc1NC1=NC(c2ccc(Cl)cc2)N=C(N)N1` (centres undefined), for which the Potency was 10.4 µM (active).

As to `CC1CC(=O)Nc2ccccc2N1S(=O)(=O)c1cccs1` (centres undefined), the “activity change, negative = inhibition” value is 23.3% (inactive).

For the compound `CCC(C(=O)NCc1cccnc1)n1nc(C)c2sc3ccccc3c2c1=O` (centres undefined), the “activity change, negative = inhibition” value is 9.32% (inactive).

For `Cc1cccc(-[n+]2c(-c3cccc(Br)c3)[nH]c3nc4ccccc4nc32)c1`, the Potency was 13.1 µM (active).

On to `N#CCCN(C(=O)COC(=O)C1CCN(c2ccc(C(F)(F)F)cn2)CC1)c1ccc(F)cc1`, for which the “activity change, negative = inhibition” value is -1.84% (inactive).

Consider `O=C(N/C(=C\c1ccc(O)cc1)C(=O)N1CCCCC1)c1ccccc1`, for which the “activity change, negative = inhibition” value is 31.2% (inactive).

Consider `CCOc1ccc(-n2c(N)c(C(=O)NCC3CCCO3)sc2=S)cc1` (centres undefined), for which the “activity change, negative = inhibition” value is 8.29% (inactive).

`CCS(=O)(=O)Nc1ccc(C(=O)NCCSc2ccccc2)cc1`: the “activity change, negative = inhibition” value is 0% (inactive).

For `CCOc1ccccc1NC(=O)CCS(=O)(=O)c1cccc2nsnc12`, the “activity change, negative = inhibition” value is 1.11% (inactive).

Consider `CCOc1ccc(NC(=O)c2ccc(NC(=O)C3CCCO3)cc2)cc1` (centres undefined), for which the “activity change, negative = inhibition” value was 11.7% (inactive).

On to `CSc1ccc(C(=O)C2CCCN(Cc3ccn[nH]3)C2)cc1` (centres undefined), for which the “activity change, negative = inhibition” value is 6.4% (inactive).

With `CSc1ccccc1NC(=O)c1ccc2c(c1)CCN2S(C)(=O)=O`, the “activity change, negative = inhibition” value was 41.5% (inactive).
